p53 PUMA act – re-activators of the mutant p53 pathway. activation, % at 9.98 µM. AID 624151. SW480 PUMA-promoter luciferase, p53 mutant reactivation. 28,000 tested, 1.5% active; in the data active = activation above about 52%
ID4 SMM – binders of human ID4 protein. small molecule microarray, Flag-ID4 binding, fluorescence F/B. 31,000 tested, 1.2% active. calls only. P47928; call rule not given here;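 also: a binder raises fluorescence above local background on the spot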
Target sequence (P47928 whole entry, looked up): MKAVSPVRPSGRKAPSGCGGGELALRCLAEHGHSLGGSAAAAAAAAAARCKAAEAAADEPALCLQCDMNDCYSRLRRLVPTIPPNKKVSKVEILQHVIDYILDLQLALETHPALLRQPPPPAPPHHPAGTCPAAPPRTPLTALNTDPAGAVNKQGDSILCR
Active calls of the source: *; i = inactive; . = no result shown; + = active, no number. Hits are enriched below; roughly 2.3% of the tested compounds scored in any of these assays.

SMILES	p53 PUMA act	ID4 SMM
Cc1cccc(NC(=O)CSc2nc(-c3ccccc3)c(-c3ccccc3)[nH]2)c1C	-9	i
C[C@@H]1CN([C@@H](C)CO)C(=O)c2cc(NC(=O)Nc3ccc4c(c3)OCO4)ccc2O[C@H]1CN(C)Cc1ccncc1	-2	+
COC(=O)c1cccc(NC(=O)COc2ccc(I)cc2)c1	8	i
O=C(COc1ccc(Br)cc1)Nc1cccc(-c2nc3ccccc3o2)c1	74*	i
COC(=O)Cc1c(C)c2cc(Cl)c(OC(C)C(C)=O)cc2oc1=O (stereo unspecified)	68*	i
O=C1O[C@H](c2ccccc2)[C@H](c2ccccc2)N2[C@H]1[C@@H](C(=O)Nc1nc3ccccc3s1)[C@]1(C(=O)Nc3ccc(C#CC4(O)CCCCCC4)cc31)[C@H]2c1ccc(OCCO)cc1	.	i
COc1ccc(NC(=O)CCN2C(=O)c3ccccc3C2=O)cc1Cl	28	i
O=C(CCSc1nc2ccccc2o1)Nc1ccc(F)cc1	23	i
COc1ccc(OC)c(NC(=O)COc2ccc(C(C)(C)C)cc2)c1	64*	i
C[C@@H]1CN([C@H](C)CO)C(=O)CCCn2cc(nn2)CO[C@H]1CN(C)C(=O)c1ccc(N2CCN(C)CC2)cc1	12	i
COc1ccc(-c2cc(=O)[nH]c(SCC(=O)Nc3ccc(Br)cc3)n2)cc1	-4	i
CNC[C@@H]1Oc2ncc(-c3ccc(C#N)cc3)cc2C(=O)N([C@H](C)CO)C[C@@H]1C	3	+
Cc1ccc2c(c1)c1nnc(SCCN3CCCCC3)nc1n2C	-2	i
CC(C)(C)NC(=O)CSc1nnc(-c2ccco2)n1-c1ccccc1	11	i
C[C@H]1CN([C@@H](C)CO)C(=O)c2cc(/C=C/c3ccccc3)cnc2O[C@H]1CN(C)C(=O)Nc1ccccc1F	-1	.
CC(=O)Nc1ccc(OCC(O)CNC(C)C)cc1 (stereo unspecified)	-2	+
O=C1c2cccc3cccc(c23)N1Cc1ccc(F)cc1Cl	0	i
COc1cccc(OCC(=O)Nc2ccccc2[N+](=O)[O-])c1	49	i
COc1ccc2c(C)nc(Nc3nc(C)cc(=O)[nH]3)nc2c1	73*	i
CNC[C@H]1Oc2ccc(NS(C)(=O)=O)cc2CC(=O)N([C@H](C)CO)C[C@H]1C	-7	i
O=C(COc1ccc(I)cc1)Nc1cc(C(=O)O)cc(C(=O)O)c1	-8	+
O=C(NCC(O)CO)[C@@]1(CCS(=O)(=O)c2ccccc2)N=C(c2ccc(OCCCO)cc2)O[C@H]1c1ccccc1 (stereo partly specified)	.	i
O=C(Nc1ccccc1C(=O)O)c1ccc(Br)c(S(=O)(=O)N2CCOCC2)c1	13	+
COc1cc(Cl)c(C(Nc2ccccn2)c2cc(Cl)c3cccnc3c2O)cc1OC (stereo unspecified)	-24	i
C=C(CC[C@@H](C)[C@H]1CCC2(C)C3=C(C[C@H](O)[C@]12C)[C@@]1(C)CC[C@@H](OC(=O)CC(=O)O)C(C)(C)C1CC3)[C@@H](C)C(=O)O (stereo partly specified)	-10	.
SMILES	p53 PUMA act	ID4 SMM
c1ccc2c(c1)OCC(c1nnc3sc(-c4ccncc4)nn13)O2 (stereo unspecified)	4	i
Cc1ccc(C(=O)Nc2ccccc2C(=O)N2CCN(c3ccccc3)CC2)cc1S(=O)(=O)N1CCCCC1	-1	i
C[C@@H]1CN([C@@H](C)CO)C(=O)Cc2cc(NC(=O)Cc3ccccc3)ccc2O[C@H]1CN(C)C(=O)Nc1ccccc1	5	+
COC(=O)Cc1c(C)c2c(OCC(N)=O)cc(C)cc2oc1=O	-6	i
COc1ccc(OCC(=O)Nc2ccc(-c3nc4ccccc4s3)c(Cl)c2)cc1	-10	i
COc1ccc(C(=O)Nc2sc3c(c2C(N)=O)CCCC3)cc1OC	76*	i
CSCC(NS(=O)(=O)c1ccc(Br)cc1)C(=O)O (stereo unspecified)	-12	i
CS(=O)(=O)N(CC(=O)Nc1cccc([N+](=O)[O-])c1)c1ccc(F)c(Cl)c1	-3	i
COc1ccc(-c2nnc3c4ccccc4c(C)nn23)cc1S(=O)(=O)N1CCOCC1	5	i
C[C@H]1CN([C@@H](C)CO)C(=O)Cc2cc(NC(=O)Cn3cnnn3)ccc2O[C@@H]1CN(C)C(=O)Nc1ccccc1	6	i
COc1ccc(-n2c(SCC(=O)N3CCOCC3)nnc2-c2ccccc2)cc1	-9	i
COc1ccc(-c2nnc(SCC(=O)c3ccc(Cl)cc3)n2-c2ccc(C)cc2)cc1OC	0	i
Cn1c(SCC(=O)Nc2ccnc3ccccc23)nnc1-c1ccncc1	-28	+

Screening data: PubChem BioAssay, Broad Institute
